# According to PubChem BioAssay (NCATS):
# Results filed as inconclusive are left out. The source made the active and inactive calls. Unless noted, the call rests on the fitted dose curve; in most records, active means well fitted curve in the direction sought with a large enough effect; inconclusive means small, poorly fitted or top-dose-only effect, or another doubt; inactive means no such curve, though single readings can be large; an effect the other way counts as inactive or inconclusive.
# Key:
# [1] = molecular target: Lysosomal acid glucosylceramidase (Homo sapiens) (UniProt P04062); experiment: Glucocerebrosidase-p2 (AID 348; in the data active means potency below about 10 µM; further: potency means the concentration at half of the fitted maximal effect); conditions: purified GBA, blue fluorogenic substrate, 40 min
# How it was run: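 Compounds titrated from 0.6 nM upwards against 0.2 nM enzyme in pH 5.9 citric acid/KH2PO4, taurocholate, tween-20; blue fluorogenic substrate 80 uM, 40 min room temperature, stopped and read Ex 365/Em 440 for AC50.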
# [2] = AP1 Signaling Pathway (AID 357; active means well fitted curve in either direction with a large enough effect, not every such curve was filed as active; further: on the % scale 0 is the no-effect control and ±100 the full control effect); conditions: ME-180 AP-1-bla reporter, EGF-induced, beta-lactamase ratio, 5 h; at 7.69 µM (top of the series) unless noted
# How it was run: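 Modulation of EGF-driven AP-1 transcription was assessed with a beta-lactamase reporter in ME-180 cells. Compound and EC50 EGF were co-incubated 5 hours at 37 °C before 2.5-hour CCF4 loading at room temperature and dual-emission reading.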
# [3] = molecular target: Cytochrome P450 1A2 (Homo sapiens) (UniProt P05177); experiment: p450-cyp1a2 (AID 410; calls by dose curve; further: potency means the concentration at half of the fitted maximal effect)
# How it was run: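 20nM CYP1A2 with 100uM Luciferin-ME (at Km) in 100mM KPO4; compound preincubated 10 min, NADPH regeneration added, 60 min at room temperature. Luciferin quantified by luminescence after detection reagent; normalized to 57 uM furafylline.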
# [4] = Stat Signaling Pathway (AID 446; active means well fitted curve in either direction with a large enough effect, not every such curve was filed as active;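 further: ME-180 cervical cancer cells given 40 pM IL-6 alongside compound; SIE-controlled beta-lactamase reporter measured as 460/530 nm FRET emission ratio; on the % scale 0 is the no-effect control and ±100 the full control effect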); conditions: ME-180 SIE beta-lactamase reporter, IL-6 stimulated, 5 h; at 7.69 µM (top of the series) unless noted
# How it was run: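 ME-180 cells carrying a SIE-driven beta-lactamase reporter are stimulated with 40 pM IL-6 for 5 h at 37C in the presence of compound. The 460/530 nm FRET substrate ratio is read after 2.5 h at RT. Data are normalised to 300 pM IL-6 and to 125 nM JAK inhibitor controls.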
# [5] = molecular target: Glucocorticoid receptor (Homo sapiens) (UniProt P04150); experiment: GR-GFP Redistribution (AID 450;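 active means compounds whose dose series gives a full or clear partial fitted curve of increased nuclear translocation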; further: potency means the concentration at half of the fitted maximal effect); conditions: U2OS GR-GFP nuclear translocation, laser cytometry, 2 h
# [6] = molecular target: Glucocorticoid receptor (Homo sapiens) (UniProt P04150); experiment: GR-EFC Redistribution (AID 451; calls by dose curve; further: potency means the concentration at half of the fitted maximal effect); conditions: CHO-K1 GR-EFC translocation, beta-gal luminescence, 2 h
# How it was run: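 CHO-K1 cells expressing nuclear EA and GR-ED fragments of b-gal; compounds titrated up to 46 uM final, 2 h at 37 C. GR nuclear translocation read as complemented b-gal luminescence after 1 h RT detection.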
# [7] = molecular target: Mitogen-activated protein kinase 10 (Mus musculus) (UniProt Q61831); experiment: JNK3 AlphaScreen Assay (AID 530; active means well fitted curve in either direction with a large enough effect, not every such curve was filed as active;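 further: kinase came from lysate of stimulated human HepG2 cells; signal reports phosphorylation of biotinylated GST-cJun 1-79 at Ser73 with 10 µM ATP; on the % scale 0 is the no-effect control and ±100 the full control effect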)
# How it was run: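 Pre-activated (IL-1β/TNFα) JNK3 in HepG2 lysates phosphorylates biotin-GST-cJun(1-79), 10 uM ATP; anti-phospho-cJun(Ser73) AlphaScreen read at room temperature, pH 7.6 Tris buffer. Compounds pre-incubated 15 min as titrations.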
# [8] = molecular target: Cytochrome P450 3A4 (Homo sapiens) (UniProt P08684); experiment: qHTS Assay for Inhibitors and Substrates of Cytochrome P450 3A4 (AID 884); further: potency means the concentration at half of the fitted maximal effect; nearly all actives have a fitted effect of over 50% in size
# How it was run: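 20 nM human CYP3A4 with 25 uM Luciferin-PPXE (at KM) in 200 mM KPO4, preincubated 10 min with compound; NADPH regeneration started a 60 min RT reaction. Luciferin detected by luminescence, normalized to 57 uM ketoconazole as full inhibition.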
# [9] = molecular target: Cytochrome P450 3A4 (Homo sapiens) (UniProt P08684); experiment: qHTS Assay for Activators of Cytochrome P450 3A4 (AID 885); further: nearly all actives have a fitted effect of over 65% in size
# How it was run: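 Human CYP3A4 (20 nM) with Luciferin-PPXE at 25 uM (its KM) in 200 mM KPO4; 10 min compound preincubation, then NADPH regeneration and 60 min reaction at RT. Luciferin read by luminescence; normalized to 57 uM ketoconazole full inhibition.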
# [10] = molecular target: Cytochrome P450 2C19 (Homo sapiens) (UniProt P33261); experiment: qHTS Assay for Inhibitors and Substrates of Cytochrome P450 2C19 (AID 899); further: potency means the concentration at half of the fitted maximal effect; nearly all actives have a fitted effect of over 60% in size
# How it was run: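 Signal comes from luciferase acting on luciferin released by CYP2C19-mediated hydroxylation of Luciferin-H EGE, 10uM (KM). Assay mix: 5nM enzyme, 50mM KPO4; 60 min at 37C with NADPH regeneration. Data normalized against 57uM ketoconazole.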
# [11] = qHTS Assay for Lipid Storage Modulators (AID 1519; calls by dose curve; on activity change, negative = inhibition: on the % scale 0 is the no-effect control and ±100 the full control effect); conditions: Drosophila S3 cells, BODIPY lipid droplet/cell ratio, laser cytometry, cells loaded with oleic acid
# How it was run: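 Cells seeded at 5,000 per well were treated with compounds over a concentration series and loaded with oleic acid (400 uM, as added). Lipid droplet fluorescence (488 nm excitation, 500-530 nm channel) was read by laser-scanning cytometry and normalized to 20 uM Triacsin C.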
# [12] = molecular target: Dual specificity protein kinase CLK4 (Homo sapiens) (UniProt Q9HAZ1); experiment: qHTS Assay for Inhibitors of CDC-like Kinase 4 (Kinase-Glo Assay) (AID 1770); further: on the % scale 0 is the no-effect control and ±100 the full control effect; nearly all actives have a fitted effect of over 65% in size
# How it was run: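 Recombinant human Clk4 (25 nM) phosphorylated RS repeat peptide (100 uM) with 1 uM ATP in Tris pH 7.5/MgCl2/EGTA/DTT/Triton buffer for 4.5 h at room temperature. Residual ATP was quantified by Kinase-Glo luciferase luminescence.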
# [13] = molecular target: Dual specificity protein kinase CLK4 (Homo sapiens) (UniProt Q9HAZ1); experiment: qHTS Assay for Inhibitors of CDC-like Kinase 4 (ADP-FP Assay) (AID 1795); further: on the % scale 0 is the no-effect control and ±100 the full control effect; nearly all actives have a fitted effect of over 60% in size
# How it was run: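 Recombinant human Clk4 (6.25 nM) phosphorylated RS repeat peptide (100 uM) with 1 uM ATP in Tris pH 7.5/MgCl2/EGTA/DTT/Triton buffer for one hour. ADP was quantified by Transcreener competitive fluorescence polarization against an ADP calibration curve.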
# Chain of Cytochrome P450 3A4 (Homo sapiens) (P08684 whole entry, looked up): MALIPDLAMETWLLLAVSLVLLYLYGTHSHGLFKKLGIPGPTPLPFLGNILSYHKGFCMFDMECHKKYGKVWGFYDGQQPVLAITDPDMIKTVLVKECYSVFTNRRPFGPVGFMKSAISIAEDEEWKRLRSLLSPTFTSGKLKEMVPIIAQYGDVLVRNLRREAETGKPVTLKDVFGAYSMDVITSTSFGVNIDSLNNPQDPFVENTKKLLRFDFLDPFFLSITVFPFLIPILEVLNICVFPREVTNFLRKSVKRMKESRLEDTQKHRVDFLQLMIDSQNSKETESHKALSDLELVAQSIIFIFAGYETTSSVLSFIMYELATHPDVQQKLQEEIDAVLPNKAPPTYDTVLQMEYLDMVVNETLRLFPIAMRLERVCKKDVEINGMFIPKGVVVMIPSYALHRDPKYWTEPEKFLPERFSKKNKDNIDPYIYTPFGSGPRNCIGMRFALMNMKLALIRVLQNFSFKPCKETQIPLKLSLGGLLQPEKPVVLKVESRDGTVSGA
# Chain of Dual specificity protein kinase CLK4 (Homo sapiens) (Q9HAZ1 whole entry, looked up): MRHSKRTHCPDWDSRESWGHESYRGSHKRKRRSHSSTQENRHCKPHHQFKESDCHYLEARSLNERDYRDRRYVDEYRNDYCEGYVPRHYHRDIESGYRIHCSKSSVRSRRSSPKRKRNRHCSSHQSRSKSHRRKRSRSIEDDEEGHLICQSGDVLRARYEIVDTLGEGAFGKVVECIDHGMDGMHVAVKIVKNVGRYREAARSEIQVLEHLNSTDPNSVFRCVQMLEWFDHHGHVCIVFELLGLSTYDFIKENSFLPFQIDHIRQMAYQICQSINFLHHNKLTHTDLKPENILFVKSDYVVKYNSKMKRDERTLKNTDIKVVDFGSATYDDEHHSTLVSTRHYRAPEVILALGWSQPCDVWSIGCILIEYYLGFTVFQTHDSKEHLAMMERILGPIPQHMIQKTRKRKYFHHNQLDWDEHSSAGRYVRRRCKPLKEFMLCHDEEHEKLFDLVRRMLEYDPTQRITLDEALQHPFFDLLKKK
# Chain of Glucocorticoid receptor (Homo sapiens) (P04150 whole entry, looked up, the tested form may be a part): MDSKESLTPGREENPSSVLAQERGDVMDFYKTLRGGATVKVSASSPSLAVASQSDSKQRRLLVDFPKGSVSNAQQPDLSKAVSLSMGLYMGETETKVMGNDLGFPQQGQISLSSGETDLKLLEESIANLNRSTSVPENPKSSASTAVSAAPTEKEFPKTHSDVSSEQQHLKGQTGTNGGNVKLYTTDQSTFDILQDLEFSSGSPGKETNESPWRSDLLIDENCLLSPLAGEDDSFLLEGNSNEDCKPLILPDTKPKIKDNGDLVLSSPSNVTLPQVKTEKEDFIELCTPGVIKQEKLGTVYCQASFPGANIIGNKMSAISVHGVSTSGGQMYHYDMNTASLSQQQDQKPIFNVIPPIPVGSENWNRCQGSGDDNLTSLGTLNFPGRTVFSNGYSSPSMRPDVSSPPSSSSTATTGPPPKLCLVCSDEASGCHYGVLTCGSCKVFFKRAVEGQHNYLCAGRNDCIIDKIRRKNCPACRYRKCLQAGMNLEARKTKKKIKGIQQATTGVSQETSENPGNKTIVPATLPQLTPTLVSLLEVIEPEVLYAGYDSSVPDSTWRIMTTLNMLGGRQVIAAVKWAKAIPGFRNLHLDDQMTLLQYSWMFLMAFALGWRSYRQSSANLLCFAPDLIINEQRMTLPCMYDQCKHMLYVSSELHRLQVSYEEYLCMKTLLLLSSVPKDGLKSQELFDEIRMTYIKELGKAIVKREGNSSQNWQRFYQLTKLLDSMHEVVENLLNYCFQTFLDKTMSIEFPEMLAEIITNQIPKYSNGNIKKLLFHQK
# Chain of Cytochrome P450 1A2 (Homo sapiens) (P05177 whole entry, looked up): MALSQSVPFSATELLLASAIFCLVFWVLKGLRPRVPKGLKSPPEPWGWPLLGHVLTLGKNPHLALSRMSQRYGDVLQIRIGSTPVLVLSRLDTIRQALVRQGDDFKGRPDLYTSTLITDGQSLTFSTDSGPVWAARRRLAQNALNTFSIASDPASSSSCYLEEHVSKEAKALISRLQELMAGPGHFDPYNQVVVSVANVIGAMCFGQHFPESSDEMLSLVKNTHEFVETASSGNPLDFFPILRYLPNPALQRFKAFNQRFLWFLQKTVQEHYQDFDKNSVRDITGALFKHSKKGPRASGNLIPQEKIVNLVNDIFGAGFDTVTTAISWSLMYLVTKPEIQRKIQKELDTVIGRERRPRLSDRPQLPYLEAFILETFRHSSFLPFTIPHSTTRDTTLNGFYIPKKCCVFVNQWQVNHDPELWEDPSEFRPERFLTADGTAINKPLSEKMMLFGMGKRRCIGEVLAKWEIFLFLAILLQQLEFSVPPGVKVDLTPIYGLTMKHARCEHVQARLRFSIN
# Chain of Cytochrome P450 2C19 (Homo sapiens) (P33261 whole entry, looked up): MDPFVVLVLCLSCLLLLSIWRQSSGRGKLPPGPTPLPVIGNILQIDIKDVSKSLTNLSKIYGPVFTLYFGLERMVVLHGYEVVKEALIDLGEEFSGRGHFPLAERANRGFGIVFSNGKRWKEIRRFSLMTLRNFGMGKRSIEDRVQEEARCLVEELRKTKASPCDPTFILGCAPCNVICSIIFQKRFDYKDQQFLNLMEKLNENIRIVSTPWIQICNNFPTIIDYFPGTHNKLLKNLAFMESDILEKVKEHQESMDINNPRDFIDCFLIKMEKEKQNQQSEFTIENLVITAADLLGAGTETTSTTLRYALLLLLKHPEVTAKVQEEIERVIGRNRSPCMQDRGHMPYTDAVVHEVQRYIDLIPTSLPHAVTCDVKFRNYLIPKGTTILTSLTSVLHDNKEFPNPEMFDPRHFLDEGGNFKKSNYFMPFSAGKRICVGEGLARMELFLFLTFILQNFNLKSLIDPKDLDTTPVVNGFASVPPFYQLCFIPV
# Chain of Lysosomal acid glucosylceramidase (Homo sapiens) (P04062 whole entry, looked up): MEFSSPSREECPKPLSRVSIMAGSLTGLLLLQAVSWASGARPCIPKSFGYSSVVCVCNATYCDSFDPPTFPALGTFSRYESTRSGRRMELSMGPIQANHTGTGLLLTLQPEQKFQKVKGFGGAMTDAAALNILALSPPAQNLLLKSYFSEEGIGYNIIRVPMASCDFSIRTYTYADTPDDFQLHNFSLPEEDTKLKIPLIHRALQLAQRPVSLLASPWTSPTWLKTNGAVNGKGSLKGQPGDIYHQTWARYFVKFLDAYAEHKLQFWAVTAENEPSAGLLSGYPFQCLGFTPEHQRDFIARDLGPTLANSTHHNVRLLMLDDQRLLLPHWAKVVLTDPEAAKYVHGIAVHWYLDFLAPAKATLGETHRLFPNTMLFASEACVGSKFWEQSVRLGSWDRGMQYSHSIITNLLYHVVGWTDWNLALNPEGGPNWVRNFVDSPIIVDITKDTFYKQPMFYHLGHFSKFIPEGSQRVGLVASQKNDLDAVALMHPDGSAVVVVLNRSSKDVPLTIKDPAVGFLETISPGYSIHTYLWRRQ
structure (smiles),measurement,setting,value
Clc1ccccc1-c1cncnc1NCc1cccs1,Potency,[1],> 11.4 µM (inactive)
same,"activity change, negative = inhibition",[2],-10.1% (inactive)
same,Potency,[3],3.98 µM (active)
same,"activity, negative = inhibition",[4],-9.78% (inactive)
same,Potency,[5],> 46 µM (inactive)
same,Potency,[6],> 46 µM (inactive)
same,outcome,[7],inactive
same,Potency,[8],0.501 µM (active)
same,Potency,[9],inactive
same,Potency,[10],1.58 µM (active)
same,"activity change, negative = inhibition",[11]; at 57.5 µM (top of the series),4.06% (inactive)
same,max response,[11]; measured here: cell count channel max response,21%
same,max response,[11]; measured here: lipid channel max response,23.3%
same,Potency,[12],inactive
same,Potency,[13],inactive
